Reference: PubChem BioAssay (NCI)
About 83,000 compounds went through this panel and 20% of them were active in at least one assay; those are over-represented in the sample as a whole.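 Percent growth is the endpoint: 0 to 100 indicates growth inhibition (40 means 60% inhibition), 0 means no net growth, and negative values indicate cell death.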 Values without a mark were called inactive. Active and inactive are the calls of the source. How the source made its calls: active means growth percent below 10; inactive means the rest.

Legend:
Assay in all cases: NCI-60 one-dose screen, 48 h (100 = growth as untreated, 0 = no growth, -100 = all killed)
Details in all cases: 10 µM unless noted
SK-MEL-2 melanoma = system: SK-MEL-2 melanoma
EKVX NSCLC = system: EKVX NSCLC
SN12C renal = system: SN12C renal
UO-31 renal = system: UO-31 renal
TK-10 renal = system: TK-10 renal
ACHN renal = system: ACHN renal
CAKI-1 renal = system: CAKI-1 renal
A498 renal = system: A498 renal
CCRF-CEM leukemia = system: CCRF-CEM leukemia
MOLT-4 leukemia = system: MOLT-4 leukemia

In the case of `O=c1ccc2nc(C(F)(F)F)nn(-c3ccccc3)c-2c1`, the growth (SK-MEL-2 melanoma) was 78.3%, the growth (EKVX NSCLC) was 95.8% and the growth (SN12C renal) was 67.9%. For the same compound, the growth (UO-31 renal) was 24%, the growth (TK-10 renal) was -98% (active) and the growth (ACHN renal) was -89% (active). For the same compound, the growth (CAKI-1 renal) was 56%, the growth (A498 renal) was 80% and the growth (CCRF-CEM leukemia) was -0.269% (active). The growth (MOLT-4 leukemia) was -20.5% (active).

In the case of `CS(=O)(=O)Cc1cnc(C2OCCO2)s1`, the growth (SK-MEL-2 melanoma) was 122%, the growth (EKVX NSCLC) was 99% and the growth (SN12C renal) was 114%. For the same compound, the growth (UO-31 renal) was 92%, the growth (TK-10 renal) was 93.8% and the growth (ACHN renal) was 96.8%. For the same compound, the growth (CAKI-1 renal) was 97.7%, the growth (A498 renal) was 116% and the growth (CCRF-CEM leukemia) was 138%. For the same compound, the growth (MOLT-4 leukemia) was 140%.

In the case of `CN1CCN(Cc2ccc(NC(=O)c3cncc(C#Cc4cnn5ccccc45)c3)cc2C(F)(F)F)CC1`, the growth (SK-MEL-2 melanoma) was -27% (active), the growth (EKVX NSCLC) was -3.23% (active) and the growth (SN12C renal) was -1.07% (active). For the same compound, the growth (UO-31 renal) was -9.3% (active), the growth (TK-10 renal) was 7.73% (active) and the growth (ACHN renal) was 2.54% (active). For the same compound, the growth (CAKI-1 renal) was -9.06% (active), the growth (A498 renal) was -11.7% (active) and the growth (CCRF-CEM leukemia) was 6.17% (active). The growth (MOLT-4 leukemia) was 1.84% (active).

`CCSC1=CC(=O)c2ccccc2C1=O` gave a growth (SK-MEL-2 melanoma) of 94.2%, a growth (EKVX NSCLC) of 92.8% and a growth (SN12C renal) of 82.8%. The growth (UO-31 renal) was 27%, the growth (TK-10 renal) was 89% and the growth (ACHN renal) was 3.01% (active). For the same compound, the growth (CAKI-1 renal) was 32.2%, the growth (A498 renal) was 97.8% and the growth (CCRF-CEM leukemia) was -6.88% (active). For the same compound, the growth (MOLT-4 leukemia) was 5.83% (active).

`O=P(O)(O)OCC1OC(n2cnc3c(NCc4ccccc4)ncnc32)C(O)C1O` (centres undefined) showed a growth (SK-MEL-2 melanoma) of 85.2%, a growth (EKVX NSCLC) of 24.7% and a growth (SN12C renal) of 19.7%. For the same compound, the growth (UO-31 renal) was 41.2%, the growth (TK-10 renal) was 10.9% and the growth (ACHN renal) was 8.81% (active). The growth (CAKI-1 renal) was 11%, the growth (A498 renal) was -11.5% (active) and the growth (CCRF-CEM leukemia) was 2.68% (active). It also gave a growth (MOLT-4 leukemia) of 21.7%.

For `O=C(Nc1ccc(F)cc1)Nc1ccccc1CNc1nc(Nc2ccc(OCCN3CCCC3)cc2)ncc1Cl`, the growth (SK-MEL-2 melanoma) was 99%, the growth (EKVX NSCLC) was 53.9% and the growth (SN12C renal) was -21.7% (active). The growth (UO-31 renal) was -81.5% (active), the growth (TK-10 renal) was 47.2% and the growth (ACHN renal) was -61.9% (active). For the same compound, the growth (CAKI-1 renal) was 31.2%, the growth (A498 renal) was 80.4% and the growth (CCRF-CEM leukemia) was 6.77% (active). For the same compound, the growth (MOLT-4 leukemia) was 14.1%.

Compound `CC(C(=O)O)n1c(O)c(C=Nc2cccnc2)sc1=S` (centres undefined) has a growth (SK-MEL-2 melanoma) of 114%, a growth (EKVX NSCLC) of 96.4% and a growth (SN12C renal) of 88.7%. For the same compound, the growth (UO-31 renal) was 50%, the growth (TK-10 renal) was 111% and the growth (ACHN renal) was 102%. It also gave a growth (CAKI-1 renal) of 79.7%, a growth (A498 renal) of 95.4% and a growth (CCRF-CEM leukemia) of 92.7%. For the same compound, the growth (MOLT-4 leukemia) was 94%.

In the case of `COc1cc2nc(Nc3cccc(F)c3)nc(Nc3cc(C)[nH]n3)c2cc1OC`, the growth (SK-MEL-2 melanoma) was -68.2% [20 µM] (active), the growth (EKVX NSCLC) was -67.4% [20 µM] (active) and the growth (SN12C renal) was -94.3% [20 µM] (active). The growth (UO-31 renal) was -98.7% [20 µM] (active), the growth (TK-10 renal) was -71% [20 µM] (active) and the growth (ACHN renal) was -97.1% [20 µM] (active). The growth (CAKI-1 renal) was -97.7% [20 µM] (active), the growth (A498 renal) was -83% [20 µM] (active) and the growth (CCRF-CEM leukemia) was -19.7% [20 µM] (active). The growth (MOLT-4 leukemia) was -40.8% [20 µM] (active).

Work on `Cc1ccc2[nH]c(-c3ccc(S(C)(=O)=O)cc3)c(/C=N/N=C(N)N)c2c1` yielded a growth (SK-MEL-2 melanoma) of 43.2%, a growth (EKVX NSCLC) of 90.2% and a growth (SN12C renal) of 56.9%. It also gave a growth (UO-31 renal) of 60%, a growth (TK-10 renal) of 90.9% and a growth (ACHN renal) of 63%. It also gave a growth (CAKI-1 renal) of 52.3%, a growth (A498 renal) of 38.2% and a growth (CCRF-CEM leukemia) of 37.2%. It also gave a growth (MOLT-4 leukemia) of 41.6%.

For `COc1cc(-c2nc3occn3c2-c2ccnc(NCCCNS(=O)(=O)c3ccccc3)n2)ccc1F`, the growth (SK-MEL-2 melanoma) was 34.2%, the growth (EKVX NSCLC) was 44.7% and the growth (SN12C renal) was 44%. It also gave a growth (UO-31 renal) of 11.5%, a growth (TK-10 renal) of 49.5% and a growth (ACHN renal) of 37.3%. The growth (CAKI-1 renal) was 29.7%, the growth (A498 renal) was 57.1% and the growth (CCRF-CEM leukemia) was 17.3%. The growth (MOLT-4 leukemia) was 11%.

`COc1ccc(Cl)cc1Nc1nc(C(F)(F)F)ccc1C(=O)N/N=C/c1ccccc1Cl` was tested, and the growth (SK-MEL-2 melanoma) was -7.25% (active), the growth (EKVX NSCLC) was -0.149% (active) and the growth (SN12C renal) was 0.596% (active). The growth (UO-31 renal) was 2.9% (active), the growth (TK-10 renal) was 15.6% and the growth (ACHN renal) was 3.39% (active). The growth (CAKI-1 renal) was 11.5%, the growth (A498 renal) was 28.1% and the growth (CCRF-CEM leukemia) was 7.11% (active). The growth (MOLT-4 leukemia) was 3.07% (active).

In the case of `O=C(Nc1ccccc1O)c1ccccc1Nc1ccnc(C(F)(F)F)c1`, the growth (SK-MEL-2 melanoma) was 104%, the growth (EKVX NSCLC) was 93% and the growth (SN12C renal) was 87.3%. The growth (UO-31 renal) was 66.2%, the growth (TK-10 renal) was 136% and the growth (ACHN renal) was 93.8%. The growth (CAKI-1 renal) was 98.3%, the growth (A498 renal) was 145% and the growth (CCRF-CEM leukemia) was 84.8%. It also gave a growth (MOLT-4 leukemia) of 74.5%.

Compound `CCCCCCCCn1ccc2cc(NC(=O)Cn3cc(CN4CCN(CC)CC4)nn3)ccc21` has a growth (SK-MEL-2 melanoma) of 101%, a growth (EKVX NSCLC) of 88% and a growth (SN12C renal) of 64.1%. The growth (UO-31 renal) was 47.5%, the growth (TK-10 renal) was 99.2% and the growth (ACHN renal) was 111%. The growth (CAKI-1 renal) was 69.6%, the growth (A498 renal) was 90.5% and the growth (CCRF-CEM leukemia) was -41.2% (active). It also gave a growth (MOLT-4 leukemia) of 39.3%.

For `CCn1c2ccc(O)cc2c2c(C)c3c[n+](C(C)C)ccc3c(C)c21`, the growth (SK-MEL-2 melanoma) was 35%, the growth (EKVX NSCLC) was 75.4% and the growth (SN12C renal) was -1.36% (active). The growth (UO-31 renal) was 68.3%, the growth (TK-10 renal) was 105% and the growth (ACHN renal) was 35.2%. The growth (CAKI-1 renal) was 89.8%, the growth (CCRF-CEM leukemia) was 36.5% and the growth (MOLT-4 leukemia) was 22.2%.
